In this test the test system is firefly luciferase (FLuc). The test is described as follows: residual bioluminescent signal relative to negative (DMSO) control; higher = less interference (more residual luciferase signal). As to the method: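 Purified luciferase (FLuc 10 nM + 10 uM D-luciferin; NLuc 10 pM + 10 uM furimazine; RLuc 50 pM + 2 uM coelenterazine) in 384-well plates; metal salt pre-incubated with enzyme 10 min at RT, substrate added and luminescence read after 10 min. Signal normalised to plate DMSO negative control (% N_VALUE = x/mean neg *100); triplicate wells at 0.01, 1 and 5 mM salt.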

Setting [1] is: metal salt concentration 0.01 mM, HEPES conditions (100 mM HEPES, 5 mM MgSO4, 10 uM ATP, pH 7.5).
The mark [2] stands for this setting: metal salt concentration 0.01 mM, screening conditions (0.5 mM Tris, 50 mM glycine, 0.5 mM EDTA, 5 mM MgSO4, 10 uM ATP, pH 7.6).
Where [3] appears, read: metal salt concentration 1 mM, HEPES conditions (100 mM HEPES, 5 mM MgSO4, 10 uM ATP, pH 7.5).
Where [4] appears, read: metal salt concentration 1 mM, screening conditions (0.5 mM Tris, 50 mM glycine, 0.5 mM EDTA, 5 mM MgSO4, 10 uM ATP, pH 7.6).
Where [5] appears, read: metal salt concentration 5 mM, HEPES conditions (100 mM HEPES, 5 mM MgSO4, 10 uM ATP, pH 7.5).
Where [6] appears, read: metal salt concentration 5 mM, screening conditions (0.5 mM Tris, 50 mM glycine, 0.5 mM EDTA, 5 mM MgSO4, 10 uM ATP, pH 7.6).

± gives the standard deviation of the averaged measurements.

`O=[N+]([O-])[O-].[Ag+]` [silver nitrate]: the residual bioluminescent signal runs as follows: under setting [1], 1.36 ± 0.62%; under setting [2], 1.13 ± 0.6%; under setting [3], 1.36 ± 1.6%; under setting [4], 0.316 ± 0.079%; under setting [5], 1.49 ± 0.62%; under setting [6], 0.369 ± 0.17%.
As to `O=[N+]([O-])[O-].[Li+]` [lithium nitrate], the residual bioluminescent signal was 92.2 ± 20% under setting [1]; 93 ± 5.3% under setting [2]; 92.2 ± 40% under setting [3]; 85.8 ± 4.8% under setting [4]; 90.5 ± 3.9% under setting [5]; 74.5 ± 2.7% under setting [6].
Consider `[Cl][Sn][Cl]` [tin(II) chloride], for which the residual bioluminescent signal reads like this: under setting [1], 41.7 ± 13%; under setting [2], 90.8 ± 3.9%; under setting [3], 1.22 ± 0.41%; under setting [4], 0.369 ± 0.12%; under setting [5], 1.9 ± 0.62%; under setting [6], 0.553 ± 0.079%.
As to `O=[N+]([O-])[O-].O=[N+]([O-])[O-].[Pb+2]` [lead(II) nitrate], the residual bioluminescent signal was 3.12 ± 1.6% under setting [1]; 93.3 ± 4.7% under setting [2]; 0.814 ± 0.41% under setting [3]; 0.685 ± 0.48% under setting [4]; 0.95 ± 0.23% under setting [5]; 0.343 ± 0.17% under setting [6].
Take `O=[N+]([O-])[O-].O=[N+]([O-])[O-].[Cd+2]` [cadmium nitrate]: the residual bioluminescent signal reads like this: under setting [1], 2.44 ± 1.8%; under setting [2], 95.2 ± 4.7%; under setting [3], 1.09 ± 0.62%; under setting [4], 0.343 ± 0.12%; under setting [5], 1.09 ± 0.62%; under setting [6], 0.211 ± 0.17%.
In the case of `O=[N+]([O-])[O-].O=[N+]([O-])[O-].[Ni+2]` [nickel(II) nitrate], the residual bioluminescent signal under setting [1] turned out to be 64.7 ± 8.8%; the residual bioluminescent signal under setting [2] is 71.2 ± 7.5%; the residual bioluminescent signal under setting [3] is 2.31 ± 1.6%; the residual bioluminescent signal under setting [4] was found to be 0.501 ± 0.33%; the residual bioluminescent signal under setting [5] stood at 0.814 ± 0.41%; the residual bioluminescent signal under setting [6] amounted to 0.58 ± 0.091%.

The values above are taken from the supplement of paper PMC11628255, “Interference of metal ions on the bioluminescent signal of firefly, Renilla, and NanoLuc luciferases in high-throughput screening assays” (Frontiers in Chemistry, 2024).
